Measurements reported in publication PMC7862700, “An all-to-all approach to the identification of sequence-specific readers for epigenetic DNA modifications on cytosine”.

How the values were obtained:
Test in all cases: DAPPL (digital affinity profiling via proximity ligation, sequencing); 10 mM Tris-HCl pH 7.5, 50 mM NaCl, 1 mM DTT, 4% glycerol, room temperature, 30 min; GST-TFs on glutathione beads, 16-mer random dsDNA library, 0.1% formaldehyde crosslink after washing; high values mean tight binding
FLI1 = molecular target: T1, FLI1 (Homo sapiens, UniProt Q01543 1-452); settings: protein: recombinant; tags: N-terminal GST; dsDNA, one strand shown
T1 sequence: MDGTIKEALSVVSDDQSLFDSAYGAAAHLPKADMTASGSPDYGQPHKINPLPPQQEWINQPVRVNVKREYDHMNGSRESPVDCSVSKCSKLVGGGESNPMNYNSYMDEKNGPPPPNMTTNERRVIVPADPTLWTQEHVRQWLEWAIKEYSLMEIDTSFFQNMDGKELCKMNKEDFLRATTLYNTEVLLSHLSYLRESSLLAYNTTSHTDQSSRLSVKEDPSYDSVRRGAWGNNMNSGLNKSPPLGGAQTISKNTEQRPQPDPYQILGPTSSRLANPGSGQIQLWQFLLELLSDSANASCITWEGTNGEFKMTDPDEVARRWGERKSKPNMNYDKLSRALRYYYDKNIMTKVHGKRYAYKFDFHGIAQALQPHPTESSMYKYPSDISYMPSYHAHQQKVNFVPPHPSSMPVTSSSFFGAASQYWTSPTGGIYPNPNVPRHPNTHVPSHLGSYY
Summary of the method: (§1)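 Binding signal is defined as a hexamer's read frequency for one factor over its frequency for the tag-only sample. To obtain reads, GST-fused human transcription factors were expressed in yeast, captured on glutathione beads, barcoded with DNA and pooled with that sample. Pools met 200 nmole of a 16-mer random double-stranded DNA library in Tris/NaCl/DTT/glycerol buffer for 30 min at room temperature before washing, 0.1% formaldehyde crosslinking, proximity ligation (BsaI/T4 ligase, 1 h, 37 °C), PCR and Illumina NextSeq500 sequencing.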

ELK1 = molecular target: T2, ELK1 (Homo sapiens, UniProt P19419 1-428); settings: protein: recombinant; tags: N-terminal GST; dsDNA, one strand shown
T2 sequence: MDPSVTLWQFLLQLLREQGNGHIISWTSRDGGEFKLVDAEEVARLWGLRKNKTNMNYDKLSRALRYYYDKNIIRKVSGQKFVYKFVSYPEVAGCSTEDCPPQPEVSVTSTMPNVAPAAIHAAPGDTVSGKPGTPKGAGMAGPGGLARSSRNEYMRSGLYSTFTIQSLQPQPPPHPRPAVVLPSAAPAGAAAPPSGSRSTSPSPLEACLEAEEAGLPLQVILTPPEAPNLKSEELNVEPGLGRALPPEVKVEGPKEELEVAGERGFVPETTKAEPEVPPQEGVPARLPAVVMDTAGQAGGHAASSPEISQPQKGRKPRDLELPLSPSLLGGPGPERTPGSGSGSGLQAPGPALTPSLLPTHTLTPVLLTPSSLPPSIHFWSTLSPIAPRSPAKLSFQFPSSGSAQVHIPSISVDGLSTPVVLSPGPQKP
Summary of the method: as §1

GABPA = molecular target: T3, GABPA (Homo sapiens, UniProt Q06546 1-454); settings: protein: recombinant; tags: N-terminal GST; dsDNA, one strand shown
T3 sequence: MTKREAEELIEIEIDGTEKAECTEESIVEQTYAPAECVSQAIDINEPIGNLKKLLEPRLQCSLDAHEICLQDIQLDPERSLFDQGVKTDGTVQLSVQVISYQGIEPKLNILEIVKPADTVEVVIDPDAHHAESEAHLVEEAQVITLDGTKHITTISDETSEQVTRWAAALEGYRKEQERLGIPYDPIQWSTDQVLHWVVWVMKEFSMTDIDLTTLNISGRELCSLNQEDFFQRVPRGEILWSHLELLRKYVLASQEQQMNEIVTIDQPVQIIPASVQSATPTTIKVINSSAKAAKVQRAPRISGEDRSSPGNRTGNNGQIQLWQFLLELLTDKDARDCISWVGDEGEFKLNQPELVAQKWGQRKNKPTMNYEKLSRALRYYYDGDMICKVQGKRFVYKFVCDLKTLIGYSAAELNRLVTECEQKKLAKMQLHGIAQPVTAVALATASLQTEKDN
Summary of the method: as §1

ERG = molecular target: T4, ERG (Homo sapiens, UniProt P11308 1-479); settings: protein: recombinant; tags: N-terminal GST; dsDNA, one strand shown
T4 sequence: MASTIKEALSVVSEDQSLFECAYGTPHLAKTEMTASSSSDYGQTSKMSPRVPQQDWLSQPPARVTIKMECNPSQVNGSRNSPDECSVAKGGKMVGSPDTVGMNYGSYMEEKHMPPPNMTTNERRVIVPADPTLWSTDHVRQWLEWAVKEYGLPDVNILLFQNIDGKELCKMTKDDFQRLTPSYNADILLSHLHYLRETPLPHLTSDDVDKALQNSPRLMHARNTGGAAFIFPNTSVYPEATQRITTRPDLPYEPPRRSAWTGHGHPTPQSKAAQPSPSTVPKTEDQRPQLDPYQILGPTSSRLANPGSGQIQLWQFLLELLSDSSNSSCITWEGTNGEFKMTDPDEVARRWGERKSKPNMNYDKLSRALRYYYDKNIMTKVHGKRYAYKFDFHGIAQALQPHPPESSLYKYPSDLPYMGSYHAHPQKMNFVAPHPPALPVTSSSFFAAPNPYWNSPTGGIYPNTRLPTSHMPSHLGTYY
Summary of the method: as §1

ELF1 = ELF1 (Homo sapiens, UniProt P32519 1-619); settings: protein: recombinant; tags: N-terminal GST; dsDNA, one strand shown
Summary of the method: as §1

EHF = molecular target: T5, EHF (Homo sapiens, UniProt Q9NZC4 1-300); settings: protein: recombinant; tags: N-terminal GST; dsDNA, one strand shown
T5 sequence: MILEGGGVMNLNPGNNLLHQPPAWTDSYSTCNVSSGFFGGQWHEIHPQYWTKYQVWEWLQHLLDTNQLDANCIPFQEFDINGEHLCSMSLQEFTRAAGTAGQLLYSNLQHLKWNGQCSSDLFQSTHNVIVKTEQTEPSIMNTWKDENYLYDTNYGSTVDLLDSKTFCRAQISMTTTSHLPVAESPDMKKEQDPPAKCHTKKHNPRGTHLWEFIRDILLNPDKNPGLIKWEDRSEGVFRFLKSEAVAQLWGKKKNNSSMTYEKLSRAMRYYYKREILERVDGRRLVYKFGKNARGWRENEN
Summary of the method: as §1

SPI1 = SPI1 (Homo sapiens, UniProt P17947 1-270); settings: protein: recombinant; tags: N-terminal GST; dsDNA, one strand shown
Summary of the method: as §1

SPIB = SPIB (Homo sapiens, UniProt Q01892 1-262); settings: protein: recombinant; tags: N-terminal GST; dsDNA, one strand shown
Summary of the method: as §1

ELK3 = molecular target: T6, ELK3 (Homo sapiens, UniProt P41970 1-407); settings: protein: recombinant; tags: N-terminal GST; dsDNA, one strand shown
T6 sequence: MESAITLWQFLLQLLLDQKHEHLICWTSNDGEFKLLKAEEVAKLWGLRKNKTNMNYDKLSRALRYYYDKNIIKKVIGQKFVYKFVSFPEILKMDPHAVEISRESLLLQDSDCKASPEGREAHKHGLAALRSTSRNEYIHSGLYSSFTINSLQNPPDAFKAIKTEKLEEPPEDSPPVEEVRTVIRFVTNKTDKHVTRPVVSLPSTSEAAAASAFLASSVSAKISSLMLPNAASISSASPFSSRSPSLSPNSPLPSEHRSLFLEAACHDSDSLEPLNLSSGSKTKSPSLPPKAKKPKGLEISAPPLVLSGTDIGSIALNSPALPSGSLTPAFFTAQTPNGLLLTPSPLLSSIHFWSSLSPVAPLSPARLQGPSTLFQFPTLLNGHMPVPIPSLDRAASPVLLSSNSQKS
Summary of the method: as §1

FEV = molecular target: T7, FEV (Homo sapiens, UniProt Q99581 1-238); settings: protein: recombinant; tags: N-terminal GST; dsDNA, one strand shown
T7 sequence: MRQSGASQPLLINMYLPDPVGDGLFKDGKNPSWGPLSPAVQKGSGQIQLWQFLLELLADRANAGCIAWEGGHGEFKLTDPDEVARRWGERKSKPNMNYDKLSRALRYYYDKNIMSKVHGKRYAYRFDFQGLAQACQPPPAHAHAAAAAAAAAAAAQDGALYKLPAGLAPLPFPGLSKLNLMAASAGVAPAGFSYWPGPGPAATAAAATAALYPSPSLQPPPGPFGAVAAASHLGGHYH
Summary of the method: as §1

ETV5 = ETV5 (Homo sapiens, UniProt P41161 1-510); settings: protein: recombinant; tags: N-terminal GST; dsDNA, one strand shown
Summary of the method: as §1

HSF1 = HSF1 (Homo sapiens, UniProt Q00613 1-529); settings: protein: recombinant; tags: N-terminal GST; chain copies: 3; dsDNA, one strand shown
Summary of the method: as §1

SPIC = molecular target: T8, SPIC (Homo sapiens, UniProt Q8N5J4 1-248); settings: protein: recombinant; tags: N-terminal GST; dsDNA, one strand shown
T8 sequence: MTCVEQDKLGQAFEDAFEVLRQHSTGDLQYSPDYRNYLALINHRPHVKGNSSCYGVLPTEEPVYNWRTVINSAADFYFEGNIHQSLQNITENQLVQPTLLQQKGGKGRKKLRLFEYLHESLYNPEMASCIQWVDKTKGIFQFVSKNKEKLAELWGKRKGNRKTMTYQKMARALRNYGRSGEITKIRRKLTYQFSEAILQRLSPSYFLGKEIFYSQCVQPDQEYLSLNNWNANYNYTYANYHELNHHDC
Summary of the method: as §1

ELF4 = ELF4 (Homo sapiens, UniProt Q99607 1-663); settings: protein: recombinant; tags: N-terminal GST; dsDNA, one strand shown
Summary of the method: as §1

ELK4 = molecular target: T9, ELK4 (Homo sapiens, UniProt P28324-2 1-405); settings: protein: recombinant; tags: N-terminal GST; dsDNA, one strand shown
T9 sequence: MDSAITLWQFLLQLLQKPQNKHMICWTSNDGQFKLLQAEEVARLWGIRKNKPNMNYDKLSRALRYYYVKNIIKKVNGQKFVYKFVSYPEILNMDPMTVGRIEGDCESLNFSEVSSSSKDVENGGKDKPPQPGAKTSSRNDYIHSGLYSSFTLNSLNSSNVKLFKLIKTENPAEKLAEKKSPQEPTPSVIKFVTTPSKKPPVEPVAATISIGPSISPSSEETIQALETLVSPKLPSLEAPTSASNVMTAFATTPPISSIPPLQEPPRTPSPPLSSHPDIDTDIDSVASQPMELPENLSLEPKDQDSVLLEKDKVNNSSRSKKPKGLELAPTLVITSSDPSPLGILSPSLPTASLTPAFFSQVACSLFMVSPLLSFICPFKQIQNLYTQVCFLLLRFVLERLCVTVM
Summary of the method: as §1

ETV2 = molecular target: T10, ETV2 (Homo sapiens, UniProt O00321 1-342); settings: protein: recombinant; tags: N-terminal GST; dsDNA, one strand shown
T10 sequence: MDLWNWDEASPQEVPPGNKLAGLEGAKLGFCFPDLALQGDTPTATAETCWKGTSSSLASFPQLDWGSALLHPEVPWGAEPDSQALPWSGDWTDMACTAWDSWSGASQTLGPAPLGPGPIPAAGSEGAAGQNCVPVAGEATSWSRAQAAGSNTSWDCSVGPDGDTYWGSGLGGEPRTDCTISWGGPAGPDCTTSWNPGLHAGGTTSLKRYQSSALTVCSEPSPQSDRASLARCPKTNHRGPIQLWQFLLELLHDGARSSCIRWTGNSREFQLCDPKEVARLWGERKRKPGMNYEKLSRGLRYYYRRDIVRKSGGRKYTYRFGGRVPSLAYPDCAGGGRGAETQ
Summary of the method: as §1

ELF3 = molecular target: T11, ELF3 (Homo sapiens, UniProt P78545 1-371); settings: protein: recombinant; tags: N-terminal GST; dsDNA, one strand shown
T11 sequence: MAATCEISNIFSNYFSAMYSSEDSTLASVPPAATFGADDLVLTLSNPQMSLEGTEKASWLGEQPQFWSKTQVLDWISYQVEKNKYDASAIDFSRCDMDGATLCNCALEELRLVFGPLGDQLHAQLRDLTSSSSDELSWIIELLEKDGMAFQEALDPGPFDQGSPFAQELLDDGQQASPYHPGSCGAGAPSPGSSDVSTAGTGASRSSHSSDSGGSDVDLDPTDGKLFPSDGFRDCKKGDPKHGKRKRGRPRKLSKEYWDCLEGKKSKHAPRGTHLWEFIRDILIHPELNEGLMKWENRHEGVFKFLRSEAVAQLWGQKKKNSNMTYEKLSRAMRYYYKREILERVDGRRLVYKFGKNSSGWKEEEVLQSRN
Summary of the method: as §1

CRX = CRX (Homo sapiens, UniProt O43186 1-299); settings: protein: recombinant; tags: N-terminal GST; dsDNA, one strand shown
Summary of the method: as §1

ETV1 = ETV1 (Homo sapiens, UniProt P50549 1-477); settings: protein: recombinant; tags: N-terminal GST; dsDNA, one strand shown
Summary of the method: as §1

Chain of HSF1 (Q00613 whole entry): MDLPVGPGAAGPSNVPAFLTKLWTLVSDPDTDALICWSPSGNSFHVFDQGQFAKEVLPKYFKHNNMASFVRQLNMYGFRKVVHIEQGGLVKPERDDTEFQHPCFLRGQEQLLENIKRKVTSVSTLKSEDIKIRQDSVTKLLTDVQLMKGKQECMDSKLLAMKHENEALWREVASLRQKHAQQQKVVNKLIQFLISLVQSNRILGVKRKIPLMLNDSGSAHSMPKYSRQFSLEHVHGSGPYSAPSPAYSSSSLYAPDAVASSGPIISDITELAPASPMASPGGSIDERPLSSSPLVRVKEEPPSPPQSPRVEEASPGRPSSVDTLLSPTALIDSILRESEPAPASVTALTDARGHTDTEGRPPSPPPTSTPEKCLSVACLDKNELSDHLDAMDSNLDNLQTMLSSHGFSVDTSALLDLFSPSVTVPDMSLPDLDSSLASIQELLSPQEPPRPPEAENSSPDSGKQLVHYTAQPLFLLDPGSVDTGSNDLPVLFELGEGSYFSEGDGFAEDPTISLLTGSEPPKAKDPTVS
Chain of ELF4 (Q99607 whole entry): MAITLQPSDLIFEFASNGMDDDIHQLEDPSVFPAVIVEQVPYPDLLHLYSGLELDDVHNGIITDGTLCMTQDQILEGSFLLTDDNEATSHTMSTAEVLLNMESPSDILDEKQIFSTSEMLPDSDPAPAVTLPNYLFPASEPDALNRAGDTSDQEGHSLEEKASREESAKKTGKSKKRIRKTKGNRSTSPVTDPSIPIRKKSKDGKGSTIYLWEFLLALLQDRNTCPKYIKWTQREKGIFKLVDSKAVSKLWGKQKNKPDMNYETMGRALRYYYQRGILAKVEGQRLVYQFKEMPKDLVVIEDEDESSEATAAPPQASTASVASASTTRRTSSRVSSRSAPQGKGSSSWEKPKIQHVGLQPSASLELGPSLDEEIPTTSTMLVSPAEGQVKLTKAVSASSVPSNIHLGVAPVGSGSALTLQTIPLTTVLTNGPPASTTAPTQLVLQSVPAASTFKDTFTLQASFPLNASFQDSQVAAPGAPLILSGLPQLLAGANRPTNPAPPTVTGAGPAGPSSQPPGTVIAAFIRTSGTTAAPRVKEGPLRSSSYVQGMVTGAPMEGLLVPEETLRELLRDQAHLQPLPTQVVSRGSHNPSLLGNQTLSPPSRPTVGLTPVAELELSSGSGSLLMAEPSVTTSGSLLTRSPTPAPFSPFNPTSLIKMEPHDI
Chain of ETV5 (P41161 whole entry): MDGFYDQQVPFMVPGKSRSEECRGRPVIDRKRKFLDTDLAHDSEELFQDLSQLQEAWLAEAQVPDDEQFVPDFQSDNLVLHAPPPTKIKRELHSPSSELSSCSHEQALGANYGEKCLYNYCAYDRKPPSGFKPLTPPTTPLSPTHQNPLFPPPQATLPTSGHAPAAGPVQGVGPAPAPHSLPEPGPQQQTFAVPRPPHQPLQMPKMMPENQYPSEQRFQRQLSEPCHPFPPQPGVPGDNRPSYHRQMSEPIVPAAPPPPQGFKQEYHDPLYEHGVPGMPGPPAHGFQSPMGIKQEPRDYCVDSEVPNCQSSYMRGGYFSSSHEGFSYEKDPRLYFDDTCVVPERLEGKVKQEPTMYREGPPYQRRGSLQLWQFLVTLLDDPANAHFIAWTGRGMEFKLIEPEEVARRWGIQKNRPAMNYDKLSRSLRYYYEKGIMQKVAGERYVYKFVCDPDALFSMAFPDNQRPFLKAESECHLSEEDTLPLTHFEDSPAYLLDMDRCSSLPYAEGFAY
Chain of ETV1 (P50549 whole entry): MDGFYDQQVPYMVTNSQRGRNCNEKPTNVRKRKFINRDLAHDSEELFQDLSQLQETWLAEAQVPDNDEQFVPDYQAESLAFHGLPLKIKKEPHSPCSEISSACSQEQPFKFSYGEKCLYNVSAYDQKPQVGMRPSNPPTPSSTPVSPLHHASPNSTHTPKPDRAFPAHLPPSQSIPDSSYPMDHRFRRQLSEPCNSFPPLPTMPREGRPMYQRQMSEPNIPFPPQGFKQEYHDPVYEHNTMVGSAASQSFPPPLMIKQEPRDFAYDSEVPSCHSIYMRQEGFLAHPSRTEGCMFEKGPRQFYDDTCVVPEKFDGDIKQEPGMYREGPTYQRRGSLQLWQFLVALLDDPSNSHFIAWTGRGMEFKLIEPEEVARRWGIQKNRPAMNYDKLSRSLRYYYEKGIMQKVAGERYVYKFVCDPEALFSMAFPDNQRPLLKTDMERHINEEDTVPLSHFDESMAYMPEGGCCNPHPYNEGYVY
Chain of CRX (O43186 whole entry): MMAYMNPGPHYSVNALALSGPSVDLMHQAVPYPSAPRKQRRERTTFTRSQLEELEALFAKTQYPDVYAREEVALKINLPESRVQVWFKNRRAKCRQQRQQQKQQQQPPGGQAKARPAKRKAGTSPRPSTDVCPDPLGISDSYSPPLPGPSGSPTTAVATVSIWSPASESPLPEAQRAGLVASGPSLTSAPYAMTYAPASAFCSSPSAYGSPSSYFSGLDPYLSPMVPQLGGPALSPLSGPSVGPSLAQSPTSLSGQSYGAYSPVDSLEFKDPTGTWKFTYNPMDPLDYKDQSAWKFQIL
Chain of ELF1 (P32519 whole entry): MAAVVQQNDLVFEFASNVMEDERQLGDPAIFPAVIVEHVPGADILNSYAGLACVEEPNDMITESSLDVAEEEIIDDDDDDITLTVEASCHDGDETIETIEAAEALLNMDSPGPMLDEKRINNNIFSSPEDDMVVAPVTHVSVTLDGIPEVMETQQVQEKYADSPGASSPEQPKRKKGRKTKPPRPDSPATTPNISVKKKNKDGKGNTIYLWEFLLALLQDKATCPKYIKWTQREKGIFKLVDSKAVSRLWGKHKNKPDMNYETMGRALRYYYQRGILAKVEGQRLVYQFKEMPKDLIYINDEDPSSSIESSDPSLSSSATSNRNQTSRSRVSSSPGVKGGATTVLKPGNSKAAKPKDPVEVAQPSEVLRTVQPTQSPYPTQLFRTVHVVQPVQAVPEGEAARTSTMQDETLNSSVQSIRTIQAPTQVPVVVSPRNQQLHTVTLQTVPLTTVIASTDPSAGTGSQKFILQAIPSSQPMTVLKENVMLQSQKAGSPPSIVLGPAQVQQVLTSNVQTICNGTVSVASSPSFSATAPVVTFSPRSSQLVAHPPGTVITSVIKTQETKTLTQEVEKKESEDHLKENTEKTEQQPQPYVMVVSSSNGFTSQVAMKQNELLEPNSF
Chain of SPIB (Q01892 whole entry): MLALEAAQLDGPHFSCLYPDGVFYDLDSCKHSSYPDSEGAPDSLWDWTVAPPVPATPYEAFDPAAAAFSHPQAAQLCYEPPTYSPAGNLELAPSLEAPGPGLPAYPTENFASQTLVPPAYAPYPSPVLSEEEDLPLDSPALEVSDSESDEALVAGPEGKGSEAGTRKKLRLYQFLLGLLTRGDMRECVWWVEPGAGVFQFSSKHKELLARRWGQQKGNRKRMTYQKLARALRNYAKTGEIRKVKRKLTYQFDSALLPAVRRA

Sequence: GATGAT
- binding signal (FLI1): 1.34 fold enrichment (6-mer frequency, TF over GST control)
- binding signal (ELK1): 1.37 fold enrichment (6-mer frequency, TF over GST control)
- binding signal (GABPA): 1.35 fold enrichment (6-mer frequency, TF over GST control)
- binding signal (ERG): 1.33 fold enrichment (6-mer frequency, TF over GST control)
- binding signal (ELF1): 1.32 fold enrichment (6-mer frequency, TF over GST control)
- binding signal (EHF): 1.44 fold enrichment (6-mer frequency, TF over GST control)
- binding signal (SPI1): 1.28 fold enrichment (6-mer frequency, TF over GST control)
- binding signal (SPIB): 1.33 fold enrichment (6-mer frequency, TF over GST control)
- binding signal (ELK3): 1.34 fold enrichment (6-mer frequency, TF over GST control)
- binding signal (FEV): 1.18 fold enrichment (6-mer frequency, TF over GST control)
- binding signal (ETV5): 1.31 fold enrichment (6-mer frequency, TF over GST control)
- binding signal (HSF1): 1.49 fold enrichment (6-mer frequency, TF over GST control)
- binding signal (SPIC): 1.23 fold enrichment (6-mer frequency, TF over GST control)
- binding signal (ELF4): 1.32 fold enrichment (6-mer frequency, TF over GST control)
- binding signal (ELK4): 1.26 fold enrichment (6-mer frequency, TF over GST control)
- binding signal (ETV2): 1.33 fold enrichment (6-mer frequency, TF over GST control)
- binding signal (ELF3): 1.33 fold enrichment (6-mer frequency, TF over GST control)
- binding signal (CRX): 1.68 fold enrichment (6-mer frequency, TF over GST control)
- binding signal (ETV1): 1.27 fold enrichment (6-mer frequency, TF over GST control)
